Laboratory results: PubChem BioAssay (NCATS)

These molecules were tested against Nicotinamide N-methyltransferase (Homo sapiens) (UniProt P40261) (assay: Confirmatory Screen for Target Class Profiling of Small Molecule Inhibitors of Methyltransferases (AID 1745852)). Details: MTase-Glo luminescence, SAH detection, recombinant enzyme; measured here: NNMT max response; stronger effect = lower value.
Chain of Nicotinamide N-methyltransferase (Homo sapiens) (P40261 whole entry, looked up): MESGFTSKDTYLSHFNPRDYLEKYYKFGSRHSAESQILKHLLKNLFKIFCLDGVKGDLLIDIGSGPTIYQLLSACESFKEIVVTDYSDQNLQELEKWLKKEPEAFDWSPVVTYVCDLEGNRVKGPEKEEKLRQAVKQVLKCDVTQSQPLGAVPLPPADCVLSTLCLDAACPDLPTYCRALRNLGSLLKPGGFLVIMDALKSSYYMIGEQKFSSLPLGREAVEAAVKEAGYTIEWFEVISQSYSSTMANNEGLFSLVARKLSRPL

| SMILES | activity [%] |
| --- | --- |
| C[S+](=O)([O-])N1CCC(Cn2ccc3c(N4CCOCC4)nc(-c4cccc5[nH]ncc45)cc32)CC1 | -5.17 |
| COC(=O)c1nc(NC(=O)Cn2nc3c(cc2=O)CCCC3)sc1C(C)C | -8.15 |
| CN(C)CCNC(=O)c1ccnc(-c2nnc3ccc(N(C)c4ccccc4)nn23)c1 | -14.4 |
| CN(CCc1nc2ccc(Cl)cc2[nH]1)c1cc(C2CC(O)C2)nc(N)n1 (stereo not given) | -2.79 |
| COC(=O)C(Cc1c[nH]c2ccccc12)NC(=O)c1ccccc1Br (stereo not given) | -4.76 |
| CCc1ccc(N2C(=O)c3cc4sccc4n3CC2(C)C(=O)NC2CCCCCC2)cc1 (stereo not given) | -5.2 |
| Oc1ccc(NCCN2CCCC2)cc1 | -12.3 |
| Cc1ccc(S(=O)(=O)c2nnn3c2nc(N2CCC(N4CCCCC4)CC2)c2ccccc23)cc1C | -9.07 |
| CC(C)Cn1c(=O)c2ccccc2n2c(CCC(=O)NCCc3ccc(Cl)cc3)nnc12 | -41 |
| CN(CCCNC(=O)CCc1nnc2n(Cc3ccccc3)c(=O)c3ccccc3n12)Cc1ccccc1 | -7.26 |
| COC(=O)[C@@H]1Cc2ncn(Cc3ccc(Cl)cc3)c2CN1CCCc1ccccc1 | -17 |
| CN1CCC(N2CC[C@H](c3nc4ccc(C(F)(F)F)cc4[nH]3)C2)CC1 | 10.1 |
| O=C(NCc1ccc(Cl)cc1)c1ccc2c(=O)[nH]c3c(C(=O)NC4CCCC4)sc(=S)n3c2c1 | -79.2 |
| Cc1ccc(NS(=O)(=O)c2ccc3[nH]c(=O)[nH]c3c2)cc1F | -16.3 |
| CC1(C(=O)NC2CCCCCC2)Cn2c(cc3occc32)C(=O)N1Cc1ccc2c(c1)OCO2 (stereo not given) | -18 |
| CCCn1c(=O)c2cc(F)ccc2n2c(SCc3c(F)cccc3Cl)nnc12 | -24.8 |
| CN1CCC(N2CC[C@H](c3nc4ccccc4[nH]3)C2)CC1 | -26.5 |
| COc1cccc(N2C(=O)c3cc4occc4n3CC2(C)C(=O)NC2CCCCCC2)c1 (stereo not given) | -10.8 |
| C1=C(c2nc(-c3ccncc3)cc3c2ccn3Cc2cccnc2)CCOC1 | -8.71 |
| CN1C(=O)C(c2ccccc2)CC12CCN(c1ccnc(N)n1)CC2 (stereo not given) | 7.63 |

| SMILES | activity [%] |
| --- | --- |
| CCOC(=O)c1ccc(NC(=O)Cn2c(=O)oc3cc(S(=O)(=O)N4CCCC4)ccc32)cc1 | -9.52 |
| Cc1ccc(C)c(N2CCN(C(=O)c3ccc4c(=O)[nH]c5c(C(=O)NC(C)C)sc(=S)n5c4c3)CC2)c1 | -76.8 |
| c1ccc(-c2[nH]nc3ncc(-c4cn[nH]c4)nc23)cc1 | -59.9 |
| COc1cccc(-c2ccccc2NC(=O)C2CCN(CC=C(C)C)CC2)c1 | -3.23 |
| CCn1cc(CN2CCN(C(=O)c3cccs3)CC2)ccc1=O | -1.21 |
| CC(C)Cn1c(=O)c2ccccc2n2c(CCC(=O)N3CCN(c4ccc(F)cc4)CC3)nnc12 | -55.7 |
| Cn1c(=O)c2ccnn2c2ccc(C(=O)NCC3CCN(Cc4ccccc4F)CC3)cc21 | -38.8 |
| CCN(CC)CCNC(=O)CCc1nnc2n(CCc3ccccc3)c(=O)c3ccccc3n12 | -10.6 |
| CC(C)CCNC(=O)c1ccc2c(=O)[nH]c3c(C(=O)NC4CCCC4)sc(=S)n3c2c1 | -45.4 |
| CN1CCCC2(C1)CN(C)c1ccc(C(=O)NCC3CCCCC3)cc12 (stereo not given) | -10.6 |
| COc1cccc(CNC(=O)c2sc(=S)n3c2[nH]c(=O)c2cc4c(cc23)OCO4)c1 | -43.7 |
| Cn1cnc(CN2CCNc3cc(Nc4ccccc4)ncc3C2)c1 | 4.88 |
| COCCn1ccc2c(C3=CCOCC3)nc(-c3cccc4[nH]ccc34)cc21 | -12.7 |
| Cc1nc2c3ccccc3n3c(CCCC(=O)NCCCN(C)Cc4ccccc4)nnc3n2n1 | -3.81 |
| Cc1noc2c(N3CCOCC3)cc(-c3cccs3)nc12 | -22.1 |
| COc1ccc(C(=O)N(Cc2ccco2)S(=O)(=O)c2ccc3c(c2)n(C)c(=O)n3C)cc1 | -20 |
| O=S(=O)(c1ccc(Br)cc1)c1nnn2c1nc(NCCc1c[nH]c3ccccc13)c1ccccc12 | -1.21 |
| CCN(CC)CCNC(=O)CCc1nnc2n(Cc3ccc(C)cc3)c(=O)c3ccccc3n12 | -14.5 |
| Cc1ccc(NC(=O)N2CCc3c(c4ccccc4n3CC3CC3)C2)cc1 | 5.96 |
| COc1ccccc1CC(=O)N1CCCc2ncc(C(=O)Nc3cccc(Cl)c3)cc21 | 9.05 |

What follows are molecules tested against Phenylethanolamine N-methyltransferase (Homo sapiens) (UniProt P11086) in the same assay as above. Details: MTase-Glo luminescence, SAH detection, recombinant enzyme; measured here: PNMT max response; stronger effect = lower value.
Chain of Phenylethanolamine N-methyltransferase (Homo sapiens) (P11086 whole entry, looked up): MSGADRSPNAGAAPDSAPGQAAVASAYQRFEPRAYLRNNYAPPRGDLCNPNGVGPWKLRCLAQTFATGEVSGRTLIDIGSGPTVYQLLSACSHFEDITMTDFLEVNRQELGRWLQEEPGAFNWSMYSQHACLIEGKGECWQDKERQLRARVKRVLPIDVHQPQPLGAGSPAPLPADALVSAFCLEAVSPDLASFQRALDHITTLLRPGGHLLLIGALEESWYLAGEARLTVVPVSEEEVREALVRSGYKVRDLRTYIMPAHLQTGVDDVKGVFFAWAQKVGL

| SMILES | activity [%] |
| --- | --- |
| C[S+](=O)([O-])N1CCC(Cn2ccc3c(N4CCOCC4)nc(-c4cccc5[nH]ncc45)cc32)CC1 | -54.3 |
| COC(=O)c1nc(NC(=O)Cn2nc3c(cc2=O)CCCC3)sc1C(C)C | 2.23 |
| CN(C)CCNC(=O)c1ccnc(-c2nnc3ccc(N(C)c4ccccc4)nn23)c1 | -6.46 |
| CN(CCc1nc2ccc(Cl)cc2[nH]1)c1cc(C2CC(O)C2)nc(N)n1 (stereo not given) | 3.63 |
| COC(=O)C(Cc1c[nH]c2ccccc12)NC(=O)c1ccccc1Br (stereo not given) | -7.16 |
| CCc1ccc(N2C(=O)c3cc4sccc4n3CC2(C)C(=O)NC2CCCCCC2)cc1 (stereo not given) | -7.25 |
| Oc1ccc(NCCN2CCCC2)cc1 | -7.62 |
| Cc1ccc(S(=O)(=O)c2nnn3c2nc(N2CCC(N4CCCCC4)CC2)c2ccccc23)cc1C | -3.83 |
| CC(C)Cn1c(=O)c2ccccc2n2c(CCC(=O)NCCc3ccc(Cl)cc3)nnc12 | -6.54 |
| CN(CCCNC(=O)CCc1nnc2n(Cc3ccccc3)c(=O)c3ccccc3n12)Cc1ccccc1 | -2.41 |
| COC(=O)[C@@H]1Cc2ncn(Cc3ccc(Cl)cc3)c2CN1CCCc1ccccc1 | -1.27 |
| CN1CCC(N2CC[C@H](c3nc4ccc(C(F)(F)F)cc4[nH]3)C2)CC1 | 7.95 |
| O=C(NCc1ccc(Cl)cc1)c1ccc2c(=O)[nH]c3c(C(=O)NC4CCCC4)sc(=S)n3c2c1 | -80.2 |
| Cc1ccc(NS(=O)(=O)c2ccc3[nH]c(=O)[nH]c3c2)cc1F | -45.9 |
| CC1(C(=O)NC2CCCCCC2)Cn2c(cc3occc32)C(=O)N1Cc1ccc2c(c1)OCO2 (stereo not given) | -10.8 |
| CCCn1c(=O)c2cc(F)ccc2n2c(SCc3c(F)cccc3Cl)nnc12 | 0.382 |
| CN1CCC(N2CC[C@H](c3nc4ccccc4[nH]3)C2)CC1 | -6.23 |
| COc1cccc(N2C(=O)c3cc4occc4n3CC2(C)C(=O)NC2CCCCCC2)c1 (stereo not given) | -10.9 |
| C1=C(c2nc(-c3ccncc3)cc3c2ccn3Cc2cccnc2)CCOC1 | -24.5 |
| CN1C(=O)C(c2ccccc2)CC12CCN(c1ccnc(N)n1)CC2 (stereo not given) | 10.4 |

| SMILES | activity [%] |
| --- | --- |
| CCOC(=O)c1ccc(NC(=O)Cn2c(=O)oc3cc(S(=O)(=O)N4CCCC4)ccc32)cc1 | -37.8 |
| Cc1ccc(C)c(N2CCN(C(=O)c3ccc4c(=O)[nH]c5c(C(=O)NC(C)C)sc(=S)n5c4c3)CC2)c1 | -17.9 |
| c1ccc(-c2[nH]nc3ncc(-c4cn[nH]c4)nc23)cc1 | -83.4 |
| COc1cccc(-c2ccccc2NC(=O)C2CCN(CC=C(C)C)CC2)c1 | -3 |
| CCn1cc(CN2CCN(C(=O)c3cccs3)CC2)ccc1=O | -6.54 |
| CC(C)Cn1c(=O)c2ccccc2n2c(CCC(=O)N3CCN(c4ccc(F)cc4)CC3)nnc12 | -6.74 |
| Cn1c(=O)c2ccnn2c2ccc(C(=O)NCC3CCN(Cc4ccccc4F)CC3)cc21 | 2.1 |
| CCN(CC)CCNC(=O)CCc1nnc2n(CCc3ccccc3)c(=O)c3ccccc3n12 | 3.34 |
| CC(C)CCNC(=O)c1ccc2c(=O)[nH]c3c(C(=O)NC4CCCC4)sc(=S)n3c2c1 | -38.7 |
| CN1CCCC2(C1)CN(C)c1ccc(C(=O)NCC3CCCCC3)cc12 (stereo not given) | -0.542 |
| COc1cccc(CNC(=O)c2sc(=S)n3c2[nH]c(=O)c2cc4c(cc23)OCO4)c1 | -28 |
| Cn1cnc(CN2CCNc3cc(Nc4ccccc4)ncc3C2)c1 | -5.41 |
| COCCn1ccc2c(C3=CCOCC3)nc(-c3cccc4[nH]ccc34)cc21 | -36.9 |
| Cc1nc2c3ccccc3n3c(CCCC(=O)NCCCN(C)Cc4ccccc4)nnc3n2n1 | -3.01 |
| Cc1noc2c(N3CCOCC3)cc(-c3cccs3)nc12 | -11.9 |
| COc1ccc(C(=O)N(Cc2ccco2)S(=O)(=O)c2ccc3c(c2)n(C)c(=O)n3C)cc1 | -5.7 |
| O=S(=O)(c1ccc(Br)cc1)c1nnn2c1nc(NCCc1c[nH]c3ccccc13)c1ccccc12 | -6.06 |
| CCN(CC)CCNC(=O)CCc1nnc2n(Cc3ccc(C)cc3)c(=O)c3ccccc3n12 | 0.867 |
| Cc1ccc(NC(=O)N2CCc3c(c4ccccc4n3CC3CC3)C2)cc1 | 6.82 |
| COc1ccccc1CC(=O)N1CCCc2ncc(C(=O)Nc3cccc(Cl)c3)cc21 | 3.39 |
